A word on the AC50: it is the concentration at which the activity in the assay is half-maximal.

Data on four compounds can be found in PubChem BioAssay (EPA / NIEHS).

Calls of active or inactive are those of the source. Rule for the calls: active = hit-call score of the fitted dose curve at least 0.9, where 1 is the maximum; inactive = score below 0.9.

The nature of experiment [1]: ATG_DR4_LXR_CIS: Attagene CIS-FACTORIAL HepG2 Assay for human Liver X Receptor (LXR), DR4 submotif (AID 2282929). The settings on record: HepG2 Attagene DR4 cis-reporter, mRNA transcription; AC50: actives raise or lower the signal unless noted; outcome: actives raise or lower the signal unless noted. In a few lines:
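HepG2 cells transiently transfected with cis-promoter-driven multiplexed reporter units (DR4 element) were dosed for 24 h. Reporter mRNA was quantified by RT-PCR, fluorescent primer extension, HpaI digestion and capillary electrophoresis; bidirectional fitting versus DMSO baseline.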

Experiment [2] concerns the target Aryl hydrocarbon receptor (Homo sapiens) (UniProt P35869). The experiment in a line: ATG_Ahr_CIS: Attagene CIS-FACTORIAL HepG2 Assay for human Aryl Hydrocarbon Receptor (Ahr) (AID 2282930). The conditions noted are these: HepG2 AhR cis-factorial reporter transcription; actives raise or lower the signal. Summed up: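 HepG2 cells transiently transfected with cis-element-driven multiplexed reporter transcription units; endogenous transcription factor activity measured as reporter mRNA 24 h after dosing. RT-PCR, 6-FAM labelling, HpaI digestion, capillary electrophoresis; bidirectional fitting versus DMSO baseline.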

The nature of experiment [3]: ATG_AP_1_CIS: Attagene CIS-FACTORIAL HepG2 Assay for human Activator Protein 1 (AP-1) (AID 2282931). The settings on record: HepG2 Attagene cis-factorial AP-1 reporter mRNA; actives raise or lower the signal. In a few lines:
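HepG2 cells transiently transfected with cis-element-driven multiplex reporter units; 24 h compound exposure. Reporter mRNA quantified by RT-PCR, FAM-labelled fragments resolved by capillary electrophoresis; bidirectional fit versus DMSO baseline.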

Experiment [4] in a line: ATG_AP_2_CIS: Attagene CIS-FACTORIAL HepG2 Assay for human Activator Protein 2 (AP-2) (AID 2282932). The conditions noted are these: HepG2 AP-2 cis-reporter, Attagene transcription factor profiling; AC50: actives raise or lower the signal unless noted; outcome: actives raise or lower the signal unless noted. In a few lines: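 Cells (HepG2) transfected with promoter-driven reporter constructs, treated 24 h. Total RNA reverse-transcribed, reporter cDNA PCR-amplified, FAM-labelled by primer extension, digested, resolved by capillary electrophoresis. Activity fitted both directions versus DMSO.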

The nature of experiment [5]: ATG_BRE_CIS: Attagene CIS-FACTORIAL HepG2 Assay for human Bone Morphogenetic Protein (BMP) Response Element (BRE) (AID 2282933). The settings on record: HepG2 BMP response element reporter, Attagene transcription factor profiling; actives raise or lower the signal. In a few lines:
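Fluorescence-labelled reporter cDNA fragments, separated by capillary electrophoresis, gave the signal for this component of a 52-readout multiplex. HepG2 cells were transfected, exposed to chemicals for 24 h, and compared with DMSO using bidirectional fitting.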

Experiment [6] has as its target Retinoic acid receptor alpha (Homo sapiens) (UniProt P10276). Briefly: ATG_DR5_RAR_CIS: Attagene CIS-FACTORIAL HepG2 Assay for human Retinoic Acid Receptor Alpha (RARE), DR5 submotif (AID 2282934). The settings on record: HepG2 Attagene cis-factorial RARE DR5 reporter, mRNA; actives raise or lower the signal. Summed up: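 HepG2 cells transiently transfected with multiplexed reporter units under cis (DR5 RARE) promoters, so endogenous transcription factor activity is measured. After 24 h compound exposure, reporter mRNA is quantified by RT-PCR with fluorescent labelling and capillary electrophoresis; bidirectional fitting versus DMSO.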

In experiment [7] the target is Transcription factor E2F1 (Homo sapiens) (UniProt Q01094). Briefly: ATG_E2F_CIS: Attagene CIS-FACTORIAL HepG2 Assay for human E2F Transcription Factor 1 (AID 2282935). The settings on record: HepG2 Attagene cis-reporter, E2F reporter RNA transcripts; actives raise or lower the signal. In a few lines: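 First, HepG2 cells were transfected with reporter transcription units. Next, they were dosed for 24 h. Then RNA was isolated, converted to cDNA, PCR-amplified, FAM-labeled, HpaI-digested and analyzed by capillary electrophoresis.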
Chain of Transcription factor E2F1 (Homo sapiens) (Q01094 whole entry, looked up): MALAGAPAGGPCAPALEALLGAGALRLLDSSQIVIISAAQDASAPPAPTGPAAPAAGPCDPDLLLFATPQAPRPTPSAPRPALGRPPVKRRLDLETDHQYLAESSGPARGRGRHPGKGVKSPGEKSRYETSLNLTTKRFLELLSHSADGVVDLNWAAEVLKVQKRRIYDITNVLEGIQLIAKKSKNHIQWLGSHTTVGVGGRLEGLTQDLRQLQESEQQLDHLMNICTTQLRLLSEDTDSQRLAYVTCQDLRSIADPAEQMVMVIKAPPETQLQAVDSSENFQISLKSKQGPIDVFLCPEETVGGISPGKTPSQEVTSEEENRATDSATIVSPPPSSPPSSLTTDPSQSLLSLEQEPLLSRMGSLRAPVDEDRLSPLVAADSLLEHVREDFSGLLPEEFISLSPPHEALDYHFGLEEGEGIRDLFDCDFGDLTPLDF

Experiment [8] in a line: ATG_E_Box_CIS: Attagene CIS-FACTORIAL HepG2 Assay for human Enhancer Box (E-box) (AID 2282936). The settings on record: HepG2 E-box cis-reporter transcription, actives raise or lower the signal. Summed up:
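Endogenous transcription factor activity was sensed in human HepG2 liver cells through transfected cis-promoter reporter units. After 24 h of dosing, total RNA was reverse-transcribed and reporter cDNA resolved by capillary electrophoresis.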

The nature of experiment [9]: ATG_M_61_CIS: Attagene CIS-FACTORIAL HepG2 Assay for M61 Transcription Factor (Internal Marker) (AID 2282937). The conditions noted are these: HepG2 Attagene CIS-FACTORIAL M61 internal marker reporter; actives raise or lower the signal. Summed up: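 HepG2 cells transiently transfected with cis-element-driven multiple reporter transcription units, dosed for 24 h. Reporter mRNA measured by RT-PCR, 6-FAM primer-extension labelling, HpaI digestion and capillary electrophoresis; bidirectional fit versus DMSO baseline.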

Experiment [10] in a line: ATG_EGR_CIS: Attagene CIS-FACTORIAL HepG2 Assay for human Early Growth Response 1 (EGR1) (AID 2282938). The conditions noted are these: HepG2 Attagene CIS-FACTORIAL EGR reporter mRNA; actives raise or lower the signal. Summed up:
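HepG2 cells transiently transfected with cis-promoter-driven multiplexed reporter transcription units; reporter mRNA measured 24 h after compound dosing by RT-PCR, 6-FAM primer extension, HpaI digestion and capillary electrophoresis. Bidirectional fit versus DMSO baseline.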

Experiment [11] is described as follows: ATG_ERE_CIS: Attagene CIS-FACTORIAL HepG2 Assay for Estrogen Response Element (ERE) (AID 2282940). The settings on record: HepG2 ERE cis-reporter, Attagene RNA transcript; actives raise or lower the signal. In a few lines: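 After a 24 h chemical treatment, RNA from reporter-transfected HepG2 cells is reverse-transcribed, PCR-amplified and fluorescently labelled. Fragments separated by capillary electrophoresis give reporter signal; DMSO serves as negative control.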

Experiment [12] can be described thus: ATG_Ets_CIS: Attagene CIS-FACTORIAL HepG2 Assay for human Erythroblast Transformation Specific (ETS) (AID 2282941). The conditions noted are these: HepG2 ETS cis-reporter transcription; AC50: actives raise or lower the signal unless noted; outcome: actives raise or lower the signal unless noted. Summed up: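 RT-PCR/capillary electrophoresis fluorescence read-out of reporter mRNA; HepG2 transient multi-reporter transfection; 24 h compound exposure; gain or loss of signal fitted bidirectionally relative to DMSO.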

Experiment [13] concerns the target Hepatocyte nuclear factor 3-beta (Homo sapiens) (UniProt Q9Y261). Briefly: ATG_FoxA2_CIS: Attagene CIS-FACTORIAL HepG2 Assay for human Forkhead box A2 (FOXA2) (AID 2282942). The settings on record: HepG2 cis-reporter transcription factor activity, 24 h; actives raise or lower the signal. Summed up: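 HepG2 cells transiently transfected with multiple cis-regulated reporter transcription units, dosed for 24 h. Reporter mRNA measured by RT-PCR, 6-FAM labelling, HpaI digestion and capillary electrophoresis; bidirectional fitting against DMSO baseline.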

A short description of experiment [14]: ATG_FoxO_CIS: Attagene CIS-FACTORIAL HepG2 Assay for human Forkhead box O (FoxO) (AID 2282943). The settings on record: HepG2 Attagene cis-reporter, FoxO element, mRNA; actives raise or lower the signal. In a few lines: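 HepG2 cells transiently transfected with cis-promoter-driven multiple reporter transcription units; 24 h after chemical dosing, reporter mRNA quantified by RT-PCR, fluorescent primer extension, HpaI digestion and capillary electrophoresis. Bidirectional fitting versus DMSO baseline.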

The nature of experiment [15]: ATG_GATA_CIS: Attagene CIS-FACTORIAL HepG2 Assay for human GATA Binding Protein (AID 2282944). The settings on record: HepG2 GATA cis-element reporter, Attagene multiplex mRNA; actives raise or lower the signal. Summed up:
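Cells: HepG2, transiently transfected with cis-regulated reporter transcription units. Exposure: 24 h. Detection: RT-PCR plus capillary electrophoresis of FAM-labeled fragments. Analysis: bidirectional, DMSO as baseline.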

Experiment [16] in a line: ATG_GLI_CIS: Attagene CIS-FACTORIAL HepG2 Assay for human Zinc Finger Protein GLI1 (AID 2282945). The settings on record: HepG2, Attagene cis-factorial reporter mRNA, GLI element; actives raise or lower the signal. In a few lines: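 HepG2 cells transiently transfected with cis-promoter multiplexed reporter units report endogenous transcription factor activity. After 24 h chemical exposure, reporter mRNA was quantified by RT-PCR, 6-FAM labelling, HpaI digestion and capillary electrophoresis, with bidirectional fitting against DMSO.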

Experiment [17] concerns the target Bile acid receptor (Homo sapiens) (UniProt Q96RI1). Briefly: ATG_IR1_CIS: Attagene CIS-FACTORIAL HepG2 Assay for human Nuclear Receptor Subfamily 1 Group H Member 4 (NR1H4), IR1 submotif (AID 2282946). The conditions noted are these: IR1 reporter transcription, actives raise or lower the signal. In a few lines:
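Readout: reporter transcript levels by RT-PCR with fluorescent capillary electrophoresis, from HepG2 cells transiently transfected with multiplexed cis-regulated reporters and dosed 24 h. Gain- or loss-of-signal fitted versus DMSO negative control.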

The nature of experiment [18]: ATG_GRE_CIS: Attagene CIS-FACTORIAL HepG2 Assay for human Glucocorticoid Response Elements (GRE) (AID 2282947). The settings on record: HepG2 GRE cis-reporter, Attagene multiplex mRNA; AC50: actives raise or lower the signal unless noted; outcome: actives raise or lower the signal unless noted. Summed up: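 Cells (HepG2) bearing transfected cis-promoter reporter transcription units were treated with chemical for 24 hours. Reporter mRNA was measured via RT-PCR with capillary electrophoresis, and activity was fitted in both directions relative to DMSO.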

A short description of experiment [19]: ATG_ISRE_CIS: Attagene CIS-FACTORIAL HepG2 Assay for human Interferon Regulatory Factor 1 (IRF1) binding to an Interferon-Stimulated Response Element (ISRE) (AID 2282948). The conditions noted are these: HepG2 ISRE cis-reporter (Attagene), mRNA transcription readout; actives raise or lower the signal. Summed up:
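Read-out: fluorescent RT-PCR products resolved by capillary electrophoresis, reporting endogenous transcription factor activity via ISRE-driven reporter mRNA in transfected HepG2 cells dosed for 24 h; gain or loss fitted relative to DMSO.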

A short description of experiment [20]: ATG_M_19_CIS: Attagene CIS-FACTORIAL HepG2 Assay for M19 Transcription Factor (Internal Marker) (AID 2282939). The settings on record: HepG2 Attagene CIS-FACTORIAL M19 internal marker reporter; actives raise or lower the signal. In a few lines:
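HepG2, MRTU transient transfection, 24 h dosing. Total RNA → RT-PCR → 6-FAM primer extension → HpaI digest → CE fluorescence. Bidirectional curve fit, DMSO negative control.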

Chain of Retinoic acid receptor alpha (Homo sapiens) (P10276 whole entry, looked up): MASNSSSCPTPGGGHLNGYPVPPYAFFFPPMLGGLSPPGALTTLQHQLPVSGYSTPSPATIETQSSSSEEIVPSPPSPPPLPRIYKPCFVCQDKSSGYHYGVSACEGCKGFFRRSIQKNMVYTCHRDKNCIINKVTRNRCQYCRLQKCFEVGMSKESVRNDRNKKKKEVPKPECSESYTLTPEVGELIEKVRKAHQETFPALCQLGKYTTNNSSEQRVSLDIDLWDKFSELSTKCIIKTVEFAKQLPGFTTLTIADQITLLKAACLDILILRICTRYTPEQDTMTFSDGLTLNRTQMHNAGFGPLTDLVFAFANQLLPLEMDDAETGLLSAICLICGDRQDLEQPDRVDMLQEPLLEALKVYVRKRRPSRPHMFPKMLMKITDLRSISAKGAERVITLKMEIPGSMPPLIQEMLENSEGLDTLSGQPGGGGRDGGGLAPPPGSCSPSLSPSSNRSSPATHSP
Chain of Hepatocyte nuclear factor 3-beta (Homo sapiens) (Q9Y261 whole entry, looked up): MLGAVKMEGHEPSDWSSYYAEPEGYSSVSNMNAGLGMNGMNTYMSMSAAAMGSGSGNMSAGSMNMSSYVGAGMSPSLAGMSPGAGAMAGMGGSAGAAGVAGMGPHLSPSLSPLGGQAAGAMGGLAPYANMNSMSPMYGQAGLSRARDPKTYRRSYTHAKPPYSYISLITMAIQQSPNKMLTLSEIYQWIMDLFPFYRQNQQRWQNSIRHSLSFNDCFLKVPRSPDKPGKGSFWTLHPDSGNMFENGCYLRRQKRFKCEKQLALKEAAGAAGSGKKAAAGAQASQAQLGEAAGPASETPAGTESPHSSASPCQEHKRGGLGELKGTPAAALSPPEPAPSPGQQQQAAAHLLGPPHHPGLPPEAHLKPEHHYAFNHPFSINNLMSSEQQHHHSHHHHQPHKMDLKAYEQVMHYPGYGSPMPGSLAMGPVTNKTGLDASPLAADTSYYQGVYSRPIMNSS
Chain of Aryl hydrocarbon receptor (Homo sapiens) (P35869 whole entry, looked up): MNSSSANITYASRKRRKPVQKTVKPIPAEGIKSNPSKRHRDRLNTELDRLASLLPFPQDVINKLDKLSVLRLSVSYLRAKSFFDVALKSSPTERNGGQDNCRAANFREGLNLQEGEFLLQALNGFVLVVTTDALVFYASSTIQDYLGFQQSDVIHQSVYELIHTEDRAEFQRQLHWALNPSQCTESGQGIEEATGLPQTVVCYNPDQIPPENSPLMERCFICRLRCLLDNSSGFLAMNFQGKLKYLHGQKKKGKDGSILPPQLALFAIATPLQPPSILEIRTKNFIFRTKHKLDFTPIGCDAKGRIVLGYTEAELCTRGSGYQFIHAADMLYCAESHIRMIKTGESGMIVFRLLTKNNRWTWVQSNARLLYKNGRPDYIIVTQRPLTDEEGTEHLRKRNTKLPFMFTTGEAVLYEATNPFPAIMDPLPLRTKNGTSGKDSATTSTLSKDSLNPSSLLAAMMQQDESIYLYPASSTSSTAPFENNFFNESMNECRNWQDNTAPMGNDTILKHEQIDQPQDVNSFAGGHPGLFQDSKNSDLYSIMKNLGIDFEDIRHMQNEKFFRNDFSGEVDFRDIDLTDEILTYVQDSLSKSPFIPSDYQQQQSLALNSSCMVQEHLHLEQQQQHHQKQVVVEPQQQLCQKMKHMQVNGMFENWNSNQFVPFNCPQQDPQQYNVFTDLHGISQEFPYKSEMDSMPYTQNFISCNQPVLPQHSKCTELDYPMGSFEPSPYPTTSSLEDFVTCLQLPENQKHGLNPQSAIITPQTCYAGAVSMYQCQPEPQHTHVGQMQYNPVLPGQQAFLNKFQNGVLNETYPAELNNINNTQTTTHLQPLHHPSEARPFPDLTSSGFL
Chain of Bile acid receptor (Homo sapiens) (Q96RI1 whole entry, looked up): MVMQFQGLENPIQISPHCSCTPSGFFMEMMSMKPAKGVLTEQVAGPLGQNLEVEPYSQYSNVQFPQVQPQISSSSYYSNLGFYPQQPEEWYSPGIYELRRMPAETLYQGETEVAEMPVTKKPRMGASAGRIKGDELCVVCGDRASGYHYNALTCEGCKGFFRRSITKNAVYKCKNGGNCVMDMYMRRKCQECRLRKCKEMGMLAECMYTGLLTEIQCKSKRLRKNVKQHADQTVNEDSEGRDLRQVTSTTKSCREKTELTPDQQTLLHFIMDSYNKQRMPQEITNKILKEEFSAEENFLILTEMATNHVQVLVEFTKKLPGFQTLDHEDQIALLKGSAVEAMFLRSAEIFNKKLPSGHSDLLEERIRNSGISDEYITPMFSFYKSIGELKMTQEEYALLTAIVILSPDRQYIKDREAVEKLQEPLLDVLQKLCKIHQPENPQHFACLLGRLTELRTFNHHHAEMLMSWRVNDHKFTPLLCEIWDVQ

On to `O=C1Cc2ccccc2N1c1c(Cl)cccc1Cl`, for which the half-maximal activity concentration (AC50) in [1] is 66.4 µM (active); in experiment [5] it was 100 µM (active); in experiment [11], 6.29 µM (active); in experiment [17] it was 100 µM (active). The outcome in experiment [2], in experiment [3], in experiment [4], in [6], in experiment [7] and in [8] was inactive. Moreover, the compound was classed as inactive in experiment [9], in experiment [10], in experiment [12], in [13], in experiment [14] and in experiment [15]. Besides, the call in experiment [16], in [18] and in experiment [19] was inactive.
Regarding `O=C(O)C(=O)O`, the outcome in [1], in experiment [2], in experiment [3], in experiment [4], in [5] and in [6] was inactive. In addition, the compound was called inactive in experiment [7], in experiment [8], in [9], in experiment [10], in [20] and in experiment [12]. Further, the outcome in experiment [13], in [14], in [15], in experiment [16] and in [19] was inactive.
For `O=S(=O)(O)c1ccc2cc(O)ccc2c1`, the compound was called inactive in [1], in [2], in experiment [3], in [4], in experiment [5] and in [6]. The compound was classed as inactive in experiment [7], in [8], in experiment [9], in [10], in [20] and in experiment [12]. Further, the result in experiment [13], in experiment [14], in experiment [15], in experiment [16] and in experiment [19] was inactive.
Regarding `COC(=O)CC(C(C)=O)C(=O)OC` (configuration not stated), the call in experiment [1], in [2], in experiment [3], in experiment [4], in experiment [5] and in experiment [6] was inactive. For the same compound, the compound was classed as inactive in [7], in experiment [8], in experiment [9], in [10], in [11] and in experiment [12]. The result in experiment [13], in experiment [14], in experiment [15], in experiment [16], in [17] and in experiment [18] was inactive. Besides, the result in experiment [19] was inactive.
